# Source: PubChem BioAssay
# An excerpt weighted towards active compounds, which were near 27% of everything screened.
# CYP2C19 activ – activators of human cytochrome P450 2C19. P33261. recombinant CYP2C19, luciferin-H EGE luminescence; stronger effect = higher value; 0 = fully inhibited enzyme, 1 = untreated enzyme. activation factor at 5 µM. 96,000 tested, under 10 active. AID 1025;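 active means activation factor of at least 2 at 5 µM in the primary screen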;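 further: 0 = wells with 2.5 mM tranylcypromine and 1 = vehicle-only wells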
# Target sequence (P33261 whole entry, looked up): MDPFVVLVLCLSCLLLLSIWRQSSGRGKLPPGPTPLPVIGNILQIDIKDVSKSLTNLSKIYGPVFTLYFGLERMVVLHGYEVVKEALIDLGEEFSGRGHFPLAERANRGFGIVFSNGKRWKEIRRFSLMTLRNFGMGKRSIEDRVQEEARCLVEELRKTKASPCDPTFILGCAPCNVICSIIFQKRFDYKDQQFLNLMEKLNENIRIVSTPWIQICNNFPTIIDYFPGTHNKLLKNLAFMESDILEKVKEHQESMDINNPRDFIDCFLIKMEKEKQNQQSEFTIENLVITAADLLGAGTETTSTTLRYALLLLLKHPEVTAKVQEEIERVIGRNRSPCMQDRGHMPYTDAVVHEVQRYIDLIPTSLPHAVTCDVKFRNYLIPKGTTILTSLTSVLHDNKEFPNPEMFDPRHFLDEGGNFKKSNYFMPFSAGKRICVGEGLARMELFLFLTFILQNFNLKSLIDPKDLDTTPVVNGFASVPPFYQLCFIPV
# Cav3 T inh – human Cav3.2 channel inhibition, primary screen | B-score at 10 µM | AID 449739 | 100,000 compounds, 4% hits | Cav3.2-expressing cells, Fluo-4 calcium fluorescence FDSS; stronger effect = lower value;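 active means single-dose well whose peak fluorescence ratio is a statistical outlier from its plate by either plate-standardised score or position-corrected B-score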
# CYP2C19 inhib – blocks human cytochrome P450 2C19. P33261. CYP2C19 Supersomes, luciferin-H EGE luminescence, 30 min. inhibition, % at 5 µM. 96,000 compounds, 21% hits;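 active means CYP2C19 inhibition above a set limit at 5 µM in the primary screen, cut at about 50% in these data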;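 further: plate controls were negative control wells for no effect and 2.5 mM tranylcypromine positive control for full effect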
# CYP2C9 inhib – inhibitors of human CYP2C9. P11712. CYP2C9 Supersomes, luciferin-H conversion, luminescence. inhibition, % at 5 µM. 96,000 compounds, 20% hits. AID 777;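 active means blocking of liver enzyme CYP2C9 beyond about 50% at 5 µM, limit read from the data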
# CYP2C9 act – increases human cytochrome P450 2C9 activity; P11712; recombinant CYP2C9, luciferin-H conversion, luminescence; stronger effect = higher value; factor 1 = untreated enzyme, 0 = blocked; activation factor at 5 µM; 96,000 compounds, 1.4% hits; AID 1024;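 active means activation factor of 2 or more for CYP2C9 at a 5 µM dose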;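 further: 0 = sulfaphenazole-blocked wells and 1 = vehicle-only wells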
# The depositor's hits bear a star; x = no result given.
SMILES,CYP2C19 activ,Cav3 T inh,CYP2C19 inhib,CYP2C9 inhib,CYP2C9 act
CCCOc1c(OC)cccc1C1CC(=O)Nc2cc3c(cc21)OCO3 (configuration not stated),0,-0.97,96*,52*,0.5
Cc1cnc(NC(=O)COc2ccccc2Cl)s1,0.8,-0.49,20,12,0.9
CC(C)Sc1nc2sc(-c3ccccc3)cc2c(=O)n1N,0.7,1.7,27,32,0.7
COC(C/C=C\[C@@H](O)[C@H](C)OCc1ccccc1)OC,x,-1.8,x,x,x
COc1cc(/C=C(\C#N)c2nc3ccc(C)cc3[nH]2)c([N+](=O)[O-])cc1OC,0.7,-1.2,31,37,0.6
CCn1c(SC(C)C)nnc1-c1c[nH]c2ccccc12,0.2,-0.25,81*,9,0.9
COc1cccc(CNC(=O)Cn2nc(-c3ccc(Cl)cc3)ccc2=O)c1,0.5,-2.6,55*,77*,0.2
CC1(C)Oc2ccc(C(=O)N3CCc4ccccc43)cc2N(CC(=O)N2CCCC2)C1=O,0.8,2.1,23,34,0.7
S=c1[nH]nc(COc2ccc3c(c2)OCO3)n1-c1ccccc1,0.5,-1.7,45,-3,1
O=C(CN1CCN(c2ccccn2)CC1)Nc1ccc2ccccc2c1,0.7,x,28,55*,0.4
COc1ccc(NC(=O)c2c(Cl)n(C)c3ccccc23)cc1,0.9,-2.1,13,-126,2.3*
COC(=O)Cn1nc(-c2ccccc2)n(-c2ccccc2)c1=S,0.9,0.11,10,0,1
CC(=O)c1ccc(Nc2nc(=O)c3cccnc3s2)cc1,0.8,x,25,41,0.6
Cc1nnc(SCC(=O)NCc2ccccc2)[nH]c1=O,0.9,0.9,11,22,0.8
COc1cc(/C=N/N(C)c2ccccc2)cc(Cl)c1O,0.5,0.99,52*,58*,0.4
O=C(N/N=C/C=C/c1ccccc1)c1cnccn1,1,0.2,-2,-8,1.1
CCOC(=O)Cc1csc(NC(=O)c2ccc(Br)s2)n1,0.2,-1.6,78*,100*,0
CCc1nc(NCc2ccc3c(c2)OCO3)c2oc3ccccc3c2n1,0.5,-3.7*,52*,92*,0.1
O=C(NC(=S)Nc1ccc2[nH]ncc2c1)c1ccccc1,0,-0.32,99*,95*,0
O=C(N/N=C/C=C/c1ccccc1)c1cccc(Br)c1,1.2,-1.2,-18,-26,1.3
COc1cc(C2/C(=C(\O)c3cc(C)ccc3C)C(=O)C(=O)N2CCN(C)C)ccc1O (configuration not stated),0.8,0.3,16,-3,1
C/C(N)=C(/C#N)C(=O)CSc1ccc2c(c1)OCCO2,0.1,-0.67,95*,19,0.8
CCCn1nnnc1SCC(=O)NCc1ccc2c(c1)OCO2,0.3,1.1,66*,53*,0.5
CCOc1ccc(-c2nnn(CC(=O)NCc3ccco3)n2)cc1,0.8,-0.34,23,19,0.8
Cc1ccc(C)c(Cn2nnc3c(=O)[nH]c(C4CCCN(C(=O)C5CCCCC5)C4)nc32)c1 (configuration not stated),0.3,-1.1,73*,89*,0.1
SMILES,CYP2C19 activ,Cav3 T inh,CYP2C19 inhib,CYP2C9 inhib,CYP2C9 act
CC(C)Cc1ccc(C(C)C(=O)N2CCOCC2)cc1 (configuration not stated),0.8,-0.27,21,66*,0.3
COc1ccc(-c2ccc3oc(-c4ccc(OC)cc4)c(C#CCCO)c3c2)cc1,x,0.59,x,x,x
CCOC(=O)c1cc(NC(=O)c2ccoc2C)cc(C(=O)OCC)c1,0.6,-1.8,40,52*,0.5
Fc1cccc2sc(N3CCOCC3)nc12,x,0.0046,x,x,x
Cc1ccc(C(=O)N/C(=C\c2cccs2)C(=O)NC2CCCCC2)cc1,0.9,0.38,7,-23,1.2
CCOc1ccc(NC(=O)c2cnc3scc(C)n3c2=O)cc1,1.1,2.5,-13,-180,2.8*
COc1ccc(C(=O)N2CCN(S(=O)(=O)c3cc(Cl)ccc3OC)CC2)cc1,0.3,0.57,67*,-17,1.2
Cc1oc(/N=C/c2ccccc2O)c(C#N)c1C,1,0.97,2,-3,1
O/N=C1/CCc2nonc2/C1=N/O,1.1,-0.0088,-11,-5,1.1
O=C(O)C1CSCN1S(=O)(=O)c1cccc2nsnc12 (configuration not stated),1,-1.6,5,-28,1.3
O=C(c1cn(CC(=O)N2CCCC2)c2ccccc12)C1CCCCC1,0.5,2,54*,50*,0.5
Cc1ccc(-c2nn3c(C)nnc3s2)cc1NCc1c(F)cccc1Cl,0.3,-1.8,68*,74*,0.3
O=C(CSc1cc(Cl)ccc1Cl)NCC1CCCO1 (configuration not stated),0.3,0.6,74*,-216,3.2*
COC(=O)Cn1c(=O)sc2ccccc21,1,-0.13,3,-11,1.1
CS(=O)(=O)N1CCN(c2ccccc2NC(=O)c2ccc(-c3ccc(Br)cc3)o2)CC1,0.4,-1.3,56*,71*,0.3
C/C(Nc1ccccc1)=C(/C#N)C(N)=O,1.1,-0.038,-7,-17,1.2
O=C(/C=C/c1ncc(C(F)(F)F)cc1Cl)OCc1ccccc1,1.1,-1.3,-8,-19,1.2
Cc1csc(NC(=O)C2COc3ccccc3O2)n1 (configuration not stated),0.2,0.0044,83*,48,0.5
O=C(CCSCCC(=O)NCCN1CCOCC1)NCCN1CCOCC1,1.1,-2.4,-7,84*,0.2
CN(C)CCCNC(=O)CCC1CCCCC1,1.1,0.95,-14,-17,1.2
